Measured values taken from article PMC7862700, “An all-to-all approach to the identification of sequence-specific readers for epigenetic DNA modifications on cytosine”.

Key:
Assay in all cases: DAPPL (digital affinity profiling via proximity ligation, sequencing); 10 mM Tris-HCl pH 7.5, 50 mM NaCl, 1 mM DTT, 4% glycerol, room temperature, 30 min; GST-TFs on glutathione beads, 16-mer random dsDNA library, 0.1% formaldehyde crosslink after washing; high values mean tight binding
Settings in all cases: protein: recombinant; tags: N-terminal GST; dsDNA, one strand shown
EHF = target: T1, EHF (Homo sapiens, UniProt Q9NZC4 1-300)
T1 sequence: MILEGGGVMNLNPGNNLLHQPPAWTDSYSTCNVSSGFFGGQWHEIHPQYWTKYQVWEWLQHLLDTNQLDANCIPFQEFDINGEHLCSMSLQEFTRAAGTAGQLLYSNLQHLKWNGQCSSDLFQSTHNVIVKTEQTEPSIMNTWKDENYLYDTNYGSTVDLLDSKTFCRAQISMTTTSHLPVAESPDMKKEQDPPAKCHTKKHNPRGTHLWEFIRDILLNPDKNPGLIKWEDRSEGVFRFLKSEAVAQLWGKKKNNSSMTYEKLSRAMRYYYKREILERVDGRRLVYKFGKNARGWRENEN
Summary of the method: (§1)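 Human transcription factors were made in yeast as GST fusions, captured on glutathione beads and barcoded with DNA. With a tag-only sample included, the pool was incubated with 200 nmole of a random double-stranded 16-mer DNA library in Tris/NaCl/DTT/glycerol buffer at room temperature for 30 min, then crosslinked with 0.1% formaldehyde after washing, ligated by proximity, amplified and sequenced. For binding signal, each hexamer's read frequency for a factor is divided by its frequency for the tag-only sample.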

ELK3 = target: T2, ELK3 (Homo sapiens, UniProt P41970 1-407)
T2 sequence: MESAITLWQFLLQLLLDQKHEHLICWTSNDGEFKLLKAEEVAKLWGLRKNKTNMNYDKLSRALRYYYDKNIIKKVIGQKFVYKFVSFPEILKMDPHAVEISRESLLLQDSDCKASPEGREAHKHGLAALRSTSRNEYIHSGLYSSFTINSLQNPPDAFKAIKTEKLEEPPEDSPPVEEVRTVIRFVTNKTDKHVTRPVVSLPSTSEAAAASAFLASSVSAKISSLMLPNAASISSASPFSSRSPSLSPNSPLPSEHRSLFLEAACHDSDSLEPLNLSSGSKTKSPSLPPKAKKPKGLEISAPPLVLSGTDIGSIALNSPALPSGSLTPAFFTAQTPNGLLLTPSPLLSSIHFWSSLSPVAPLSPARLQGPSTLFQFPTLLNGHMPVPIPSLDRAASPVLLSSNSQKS
Summary of the method: as §1

SPIC = target: T3, SPIC (Homo sapiens, UniProt Q8N5J4 1-248)
T3 sequence: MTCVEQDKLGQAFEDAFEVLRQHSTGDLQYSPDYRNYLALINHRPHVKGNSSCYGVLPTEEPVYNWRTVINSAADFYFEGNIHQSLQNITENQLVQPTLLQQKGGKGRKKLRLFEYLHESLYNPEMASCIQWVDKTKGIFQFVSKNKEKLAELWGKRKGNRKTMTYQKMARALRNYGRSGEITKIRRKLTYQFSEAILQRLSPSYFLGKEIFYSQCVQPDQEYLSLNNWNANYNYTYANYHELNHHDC
Summary of the method: as §1

ELF4 = ELF4 (Homo sapiens, UniProt Q99607 1-663)
Summary of the method: as §1

ELF3 = target: T4, ELF3 (Homo sapiens, UniProt P78545 1-371)
T4 sequence: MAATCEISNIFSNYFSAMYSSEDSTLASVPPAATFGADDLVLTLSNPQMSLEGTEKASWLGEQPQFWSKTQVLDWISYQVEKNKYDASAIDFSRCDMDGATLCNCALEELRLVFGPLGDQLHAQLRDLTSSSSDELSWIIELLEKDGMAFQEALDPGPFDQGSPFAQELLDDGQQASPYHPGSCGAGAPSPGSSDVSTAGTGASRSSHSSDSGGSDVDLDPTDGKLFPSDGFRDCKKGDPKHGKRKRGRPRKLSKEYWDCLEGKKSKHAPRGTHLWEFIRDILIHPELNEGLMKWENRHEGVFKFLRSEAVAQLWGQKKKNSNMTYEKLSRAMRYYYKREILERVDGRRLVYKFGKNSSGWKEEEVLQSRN
Summary of the method: as §1

ETV1 = ETV1 (Homo sapiens, UniProt P50549 1-477)
Summary of the method: as §1

ERF = target: T5, ERF (Homo sapiens, UniProt P50548 1-548)
T5 sequence: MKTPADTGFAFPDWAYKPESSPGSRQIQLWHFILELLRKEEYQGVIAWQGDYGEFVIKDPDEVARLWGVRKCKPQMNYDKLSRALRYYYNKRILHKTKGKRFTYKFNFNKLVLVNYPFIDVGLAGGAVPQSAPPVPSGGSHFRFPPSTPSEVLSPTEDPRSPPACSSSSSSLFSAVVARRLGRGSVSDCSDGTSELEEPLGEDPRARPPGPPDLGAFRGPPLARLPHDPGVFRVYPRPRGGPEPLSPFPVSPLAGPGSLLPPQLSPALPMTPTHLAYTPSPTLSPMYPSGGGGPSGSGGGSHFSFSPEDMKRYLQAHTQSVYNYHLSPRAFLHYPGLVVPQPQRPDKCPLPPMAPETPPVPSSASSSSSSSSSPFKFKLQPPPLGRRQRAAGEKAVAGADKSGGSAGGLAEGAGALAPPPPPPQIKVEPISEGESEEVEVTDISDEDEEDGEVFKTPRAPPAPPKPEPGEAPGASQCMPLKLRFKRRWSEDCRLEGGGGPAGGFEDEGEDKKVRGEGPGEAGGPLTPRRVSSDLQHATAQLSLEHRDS
Summary of the method: as §1

ETV7 = target: T6, ETV7 (Homo sapiens, UniProt Q9Y603 1-341)
T6 sequence: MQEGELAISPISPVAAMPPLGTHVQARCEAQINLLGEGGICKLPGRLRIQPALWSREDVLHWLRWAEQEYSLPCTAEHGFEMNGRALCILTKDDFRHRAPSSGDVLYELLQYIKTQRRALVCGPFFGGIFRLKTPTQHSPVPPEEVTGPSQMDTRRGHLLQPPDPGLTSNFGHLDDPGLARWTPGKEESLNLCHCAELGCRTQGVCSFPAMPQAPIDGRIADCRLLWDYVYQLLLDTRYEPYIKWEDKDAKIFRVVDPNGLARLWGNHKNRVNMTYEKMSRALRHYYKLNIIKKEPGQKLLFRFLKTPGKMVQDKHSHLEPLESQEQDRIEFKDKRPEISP
Summary of the method: as §1

ELF4, sequence (Q99607 whole entry): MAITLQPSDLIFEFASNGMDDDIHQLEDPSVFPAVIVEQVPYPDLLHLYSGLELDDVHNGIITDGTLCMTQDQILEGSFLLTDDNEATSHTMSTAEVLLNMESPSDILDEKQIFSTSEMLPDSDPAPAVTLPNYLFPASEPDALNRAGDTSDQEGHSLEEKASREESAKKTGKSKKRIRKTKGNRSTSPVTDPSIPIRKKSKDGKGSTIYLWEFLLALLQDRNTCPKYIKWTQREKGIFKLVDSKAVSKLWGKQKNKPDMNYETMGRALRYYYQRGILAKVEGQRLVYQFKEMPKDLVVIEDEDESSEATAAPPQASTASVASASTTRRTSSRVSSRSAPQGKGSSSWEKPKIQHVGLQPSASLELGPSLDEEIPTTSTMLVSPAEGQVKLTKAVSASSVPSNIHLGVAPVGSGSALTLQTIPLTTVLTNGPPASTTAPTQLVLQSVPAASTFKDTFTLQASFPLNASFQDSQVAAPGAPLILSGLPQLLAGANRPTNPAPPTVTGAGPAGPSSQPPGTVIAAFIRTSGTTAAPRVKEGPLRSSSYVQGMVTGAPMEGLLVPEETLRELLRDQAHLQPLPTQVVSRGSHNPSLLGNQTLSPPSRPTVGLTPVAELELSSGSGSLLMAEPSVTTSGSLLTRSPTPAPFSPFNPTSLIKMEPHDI
ETV1, sequence (P50549 whole entry): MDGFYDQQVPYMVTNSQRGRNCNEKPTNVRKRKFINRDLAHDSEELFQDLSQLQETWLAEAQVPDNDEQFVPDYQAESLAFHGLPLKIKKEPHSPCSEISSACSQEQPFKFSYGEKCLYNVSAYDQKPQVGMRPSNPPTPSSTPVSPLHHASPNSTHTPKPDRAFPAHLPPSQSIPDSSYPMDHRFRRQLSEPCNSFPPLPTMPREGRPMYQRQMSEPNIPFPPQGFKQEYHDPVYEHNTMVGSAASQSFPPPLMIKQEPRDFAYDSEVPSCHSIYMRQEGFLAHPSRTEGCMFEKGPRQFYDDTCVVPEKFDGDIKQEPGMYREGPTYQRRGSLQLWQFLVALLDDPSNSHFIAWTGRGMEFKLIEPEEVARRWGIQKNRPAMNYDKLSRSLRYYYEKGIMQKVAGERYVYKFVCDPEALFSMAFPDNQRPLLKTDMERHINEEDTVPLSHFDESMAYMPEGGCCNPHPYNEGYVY

AGATCT
binding signal (EHF): 1.04 fold enrichment (6-mer frequency, TF over GST control) | binding signal (ELK3): 1.07 fold enrichment (6-mer frequency, TF over GST control) | binding signal (SPIC): 1.07 fold enrichment (6-mer frequency, TF over GST control) | binding signal (ELF4): 1.01 fold enrichment (6-mer frequency, TF over GST control) | binding signal (ELF3): 1.09 fold enrichment (6-mer frequency, TF over GST control) | binding signal (ETV1): 1.1 fold enrichment (6-mer frequency, TF over GST control) | binding signal (ERF): 1.05 fold enrichment (6-mer frequency, TF over GST control) | binding signal (ETV7): 1.05 fold enrichment (6-mer frequency, TF over GST control)
